Data from the supplement of paper PMC10037445.
Whole data set: some 2,900 compounds, median “IRF Lucia reporter activity, fold change vs agonist alone” near 0.9, cut for the highest 2% near 2.8. The sample as a whole holds a higher share of the highest values than the screen did.

Tests used:
RAW-Dual [1] = experiment: IRF Lucia reporter activity, fold change vs agonist alone; higher = enhanced IRF activity; details: library stock concentration (final ~1000-fold dilution): 10 mM, agonist: MPLA (TLR4) […]
Outline: (§1)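 RAW-Dual macrophages were seeded in DMEM at 50,000 cells/well in 384-well plates, given 50 nL of library stock by pin tool, and given a PRR agonist 1 h later. Plates were held at 37 °C, 5% CO2 for 20 hours, after which supernatant was read for IRF by QuantiLuc luminescence and for NF-κB by QuantiBlue absorbance at 620 nm. Reporter activity is expressed as fold change over wells that received agonist alone. A well was called cytotoxic when IncuCyte confluency fell below 70% of agonist controls in both mask sets.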

RAW-Dual [2] = experiment: IRF Lucia reporter activity, fold change vs agonist alone; cytotoxicity flag (confluency mask): not cytotoxic; higher = enhanced IRF activity; details: library stock concentration (final ~1000-fold dilution): 10 mM
Outline: as §1

RAW-Dual [3] = experiment: IRF Lucia reporter activity, fold change vs agonist alone; cytotoxicity flag (confluency mask): cytotoxic (confluency <70% of control); higher = enhanced IRF activity; details: library stock concentration (final ~1000-fold dilution): 10 mM
Outline: as §1

[4] = cytotoxicity flag (confluency mask): not cytotoxic
[5] = agonist: 3'3'-cGAMP (STING) 10 ug/mL

In the case of `CCC(C)C(NC(=O)C(C(C)CC)N(C)C(C)=O)C(=O)NC(=O)C(NC(CC(C)C)C(=O)C1(C)CO1)C(C)O` (stereo not drawn), the “IRF Lucia reporter activity” value (RAW-Dual [1]; [4]) was 2.09, the “IRF Lucia reporter activity” value (RAW-Dual [2]; [5]) was 1.55 and the “IRF Lucia reporter activity” value (RAW-Dual [2]; agonist: LPS (TLR4) 0.1 ug/mL) was 4.46.

For `COc1cc2c(cc1OC)C(Cc1ccc(O)c(Oc3cc4c(cc3OC)CCN(C)C4Cc3ccc(O)cc3)c1)N(C)CC2.[O-][Cl+3]([O-])([O-])O` (stereo not drawn), the “IRF Lucia reporter activity” value (RAW-Dual [2]; [5]) was 0.0548 and the “IRF Lucia reporter activity” value (RAW-Dual [2]; agonist: LPS (TLR4) 0.1 ug/mL) was 0.74.

`Cc1sc2c(c1C)C(c1ccc(Cl)cc1)=NC(CC(=O)OC(C)(C)C)c1nnc(C)n1-2` (stereo not drawn) was tested, and the “IRF Lucia reporter activity” value (RAW-Dual [1]; cytotoxicity flag (confluency mask): cytotoxic (confluency <70% of control)) was 0.122, the “IRF Lucia reporter activity” value (RAW-Dual [3]; [5]) was 0.193 and the “IRF Lucia reporter activity” value (RAW-Dual [3]; agonist: LPS (TLR4) 0.1 ug/mL) was 0.185.

For `CC(C)c1ccc2c(c1O)CCC1C3=C(CCC21C)C(=O)OC3` (stereo not drawn), the “IRF Lucia reporter activity” value (RAW-Dual [2]; [5]) was 0.917 and the “IRF Lucia reporter activity” value (RAW-Dual [2]; agonist: LPS (TLR4) 0.1 ug/mL) was 1.25.

`CCC12C=CCN3CCC4(c5ccc(OC)cc5N(C)C4C(O)(C(=O)OC)C1OC(C)=O)C32` (stereo not drawn) was tested, and the “IRF Lucia reporter activity” value (RAW-Dual [1]; [4]) was 1.06, the “IRF Lucia reporter activity” value (RAW-Dual [2]; [5]) was 0.891 and the “IRF Lucia reporter activity” value (RAW-Dual [2]; agonist: LPS (TLR4) 0.1 ug/mL) was 1.25.
